The results in this text go back to PubChem BioAssay (EPA / NIEHS).

“And” between values parts separate entries of the source, which are not always exact repeats. Identical values can stand only once. Where a structure was tested more than once in an assay, its records may differ in their call. The source made the active and inactive calls. How the source made its calls: active means hit-call score of the fitted dose curve at least 0.9, where 1 is the maximum; inactive means score below 0.9.

The term AC50 denotes the concentration at which the activity in the assay is half-maximal.

Read-out in test [1]: Monocyte Chemoattractant Protein-1 (MCP1), CCL2 (gene 6347)
The test can be described thus: BSK_IMphg_MCP1: BioMAP Diversity Plus: IMphg Assay for Monocyte Chemoattractant Protein-1 (MCP1) Biomarker Activity (AID 2284253). Particulars: primary human endothelial cells with macrophages. Summed up: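 ELISA readout of MCP-1 at 24 hours in IMphg co-cultures of venular endothelial cells and macrophages, normalised to DMSO; parallel cultures stained with sulforhodamine B for overt cytotoxicity.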

Read-out in test [2]: Interleukin-8 (IL8), CXCL8 (gene 3576)
Description: BSK_KF3CT_IL8: BioMAP Diversity Plus: KF3CT Assay for Interleukin-8 (IL8) Biomarker Activity (AID 2284254). Particulars: primary human keratinocytes with fibroblasts. Summed up: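 Human primary keratinocyte plus foreskin fibroblast co-culture dosed with test chemicals; IL-8 measured by ELISA 24 h after dosing. Activity fitted in the positive direction relative to DMSO negative control.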

Read-out in test [3]: Macrophage Inflammatory Protein-1 Alpha (MIP1a), CCL3 (gene 6348)
Description: BSK_IMphg_MIP1a: BioMAP Diversity Plus: IMphg Assay for Macrophage Inflammatory Protein-1 Alpha (MIP1a) Biomarker Activity (AID 2284255). Particulars: primary human endothelial cells with macrophages. The method in brief: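 MIP-1a protein levels were quantified by ELISA after 24 h treatment of human endothelial cell–macrophage co-cultures, compared with DMSO. Parallel cultures were fixed with TCA and stained with 0.1% SRB to gauge overt cytotoxicity.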

Read-out in a further test: CD69, CD69 (gene 969)
Description: BSK_IMphg_CD69: BioMAP Diversity Plus: IMphg Assay for CD69 Biomarker Activity (AID 2284257). Particulars: primary human endothelial cells with macrophages. The method in brief: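 Readout is ELISA for CD69 in primary human venular endothelial cell/macrophage co-culture, taken at 24 h post-dosing. SRB staining of parallel cultures gauged overt cytotoxicity; signal increase versus DMSO defined activity.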

Read-out in test [4]: Eotaxin 3, CCL26 (gene 10344)
Description: BSK_BF4T_Eotaxin3: BioMAP Diversity Plus: BF4T Assay for Eotaxin 3 Biomarker Activity (AID 2284258). Particulars: primary human bronchial epithelial cells with fibroblasts. The method in brief:
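ELISA measurement of Eotaxin-3 after 24 h chemical exposure in a bronchial epithelial/dermal fibroblast co-culture, with DMSO as baseline. Parallel SRB staining (0.1% SRB after 10% TCA fixation, 560 nm) flagged overt cytotoxicity.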

Read-out in test [5]: Monocyte Chemoattractant Protein-1 (MCP1), CCL2 (gene 6347)
Description: BSK_BF4T_MCP1: BioMAP Diversity Plus: BF4T Assay for Monocyte Chemoattractant Protein-1 (MCP1) Biomarker Activity (AID 2284259). Particulars: primary human bronchial epithelial cells with fibroblasts. Summed up:
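MCP-1 ELISA readout taken 24 h after dosing in the BF4T system (bronchial epithelial cells plus dermal fibroblasts). Parallel SRB total-protein staining flagged cytotoxicity; DMSO served as baseline, positive fitting direction.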

Read-out in test [6]: Intercellular Adhesion Molecule 1 (ICAM1), ICAM1 (gene 3383)
The test can be described thus: BSK_BF4T_ICAM1: BioMAP Diversity Plus: BF4T Assay for Intercellular Adhesion Molecule 1 (ICAM1) Biomarker Activity (AID 2284260). Particulars: primary human bronchial epithelial cells with fibroblasts. Summed up:
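ICAM-1 levels measured by ELISA after 24 h chemical treatment of bronchial epithelial cell/dermal fibroblast co-cultures, read against DMSO baseline. Overt cytotoxicity checked in parallel cultures by sulforhodamine B staining.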

Read-out in test [7]: Interleukin-8 (IL8), CXCL8 (gene 3576)
Description: BSK_MyoF_IL8: BioMAP Diversity Plus: MyoF Assay for Interleukin-8 (IL8) Biomarker Activity (AID 2284261). Particulars: primary human lung fibroblasts. The method in brief:
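ELISA read-out of IL-8 from primary human lung fibroblasts, 24 h post-dose; positive-direction curve fitting relative to DMSO vehicle baseline.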

Read-out in a further test: CD90, THY1 (gene 7070)
The test can be described thus: BSK_BF4T_CD90: BioMAP Diversity Plus: BF4T Assay for CD90 Biomarker Activity (AID 2284262). Particulars: primary human bronchial epithelial cells with fibroblasts. Summed up:
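CD90 levels by ELISA after 24 h treatment of human bronchial epithelial cell/dermal fibroblast cultures, analysed versus DMSO. Overt cytotoxicity checked in parallel cultures by sulforhodamine B staining.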

Read-out in test [8]: Interleukin-8 (IL8), CXCL8 (gene 3576)
The test can be described thus: BSK_BF4T_IL8: BioMAP Diversity Plus: BF4T Assay for Interleukin-8 (IL8) Biomarker Activity (AID 2284263). Particulars: primary human bronchial epithelial cells with fibroblasts. The method in brief:
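Human bronchial epithelial cells with dermal fibroblasts co-culture; IL-8 measured by ELISA 24 hours after dosing, fitted vs DMSO. Cytotoxicity tracked in parallel cultures by SRB total-protein staining.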

Read-out in test [9]: Interleukin-1 alpha (IL1a), IL1A (gene 3552)
Description: BSK_BF4T_IL1a: BioMAP Diversity Plus: BF4T Assay for Interleukin-1 alpha (IL1a) Biomarker Activity (AID 2284264). Particulars: primary human bronchial epithelial cells with fibroblasts. The method in brief: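 ELISA read-out of IL-1α from bronchial epithelial cell/dermal fibroblast co-cultures 24 h after compound addition. Increases scored against DMSO negative control. Cytotoxicity monitored by sulforhodamine B staining of parallel cultures.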

Read-out in another test: KRT18 (gene 3875)
Description: BSK_BF4T_Keratin818: BioMAP Diversity Plus: BF4T Assay for Keratin 818 Biomarker Activity (AID 2284266). Particulars: primary human bronchial epithelial cells with fibroblasts. The method in brief: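 Keratin 8/18 levels quantified by ELISA after 24 h chemical treatment of bronchial epithelial cell/dermal fibroblast co-cultures, fitted in positive direction relative to DMSO. Parallel SRB staining tracks overt cytotoxicity.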

Test [10] can be described thus: BSK_MyoF_SRB: Viability Assessment in the BioMAP Diversity Plus: MyoF Assay (AID 2284267).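 Further: total protein by SRB absorbance in parallel cultures as cytotoxicity measure.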 Particulars: primary human lung fibroblasts. The method in brief: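 Confluent human lung fibroblasts were exposed to test chemicals for 24 h. Parallel wells were then fixed in 10% TCA, stained with 0.1% sulforhodamine B and measured at 560 nm. DMSO served as baseline for curve fitting.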

Read-out in test [11]: Matrix Metallopeptidase 1 (MMP1), MMP1 (gene 4312)
The test can be described thus: BSK_MyoF_MMP1: BioMAP Diversity Plus: MyoF Assay for Matrix Metallopeptidase 1 (MMP1) Biomarker Activity (AID 2284268). Particulars: primary human lung fibroblasts. Summed up:
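ELISA readout of MMP1 in primary human lung fibroblast cultures, 24 h post-dosing. Gain of signal versus DMSO vehicle control defines activity. Parallel SRB staining (0.1% after 10% TCA fixation, 560 nm) flags overt cytotoxicity.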

Read-out in test [12]: TIMP metallopeptidase inhibitor 1 (TIMP1), TIMP1 (gene 7076)
The test can be described thus: BSK_MyoF_TIMP1: BioMAP Diversity Plus: MyoF Assay for TIMP metallopeptidase inhibitor 1 (TIMP1) Biomarker Activity (AID 2284269). Particulars: primary human lung fibroblasts. Summed up: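 Fibroblasts from human lung are dosed with chemical, cultured 24 h, and assayed for TIMP-1 by ELISA. Increases over the DMSO baseline are scored, with SRB total-protein staining run in parallel for cytotoxicity.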

Read-out in test [13]: Matrix Metallopeptidase 1 (MMP1), MMP1 (gene 4312)
Description: BSK_BF4T_MMP1: BioMAP Diversity Plus: BF4T Assay for Matrix Metallopeptidase 1 (MMP1) Biomarker Activity (AID 2284270). Particulars: primary human bronchial epithelial cells with fibroblasts. The method in brief:
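MMP-1 quantified by ELISA in primary human bronchial epithelial/dermal fibroblast co-cultures, 24 hours post-dosing, with DMSO as baseline; parallel sulforhodamine B staining (560 nm) tracks overt cytotoxicity.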

Read-out in test [14]: Matrix Metallopeptidase 3 (MMP3), MMP3 (gene 4314)
The test can be described thus: BSK_BF4T_MMP3: BioMAP Diversity Plus: BF4T Assay for Matrix Metallopeptidase 3 (MMP3) Biomarker Activity (AID 2284271). Particulars: primary human bronchial epithelial cells with fibroblasts. The method in brief:
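MMP-3 level read by ELISA after 24 h chemical exposure of bronchial epithelial cell/dermal fibroblast co-cultures, fitted upward relative to DMSO. Parallel cultures stained with 0.1% SRB after TCA fixation gauge overt cytotoxicity.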

Read-out in test [15]: Tissue plasminogen activator (tPA), PLAT (gene 5327)
The test can be described thus: BSK_BF4T_tPA: BioMAP Diversity Plus: BF4T Assay for Tissue plasminogen activator (tPA) Biomarker Activity (AID 2284272). Particulars: primary human bronchial epithelial cells with fibroblasts. The method in brief: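 tPA level quantified by ELISA at 24 h post-treatment in bronchial epithelial/dermal fibroblast co-cultures, gain of signal scored against DMSO baseline. Parallel cultures stained with 0.1% SRB (560 nm) to flag overt cytotoxicity.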

Read-out in test [16]: Plasminogen Activator Inhibitor-1 (PAI1), SERPINE1 (gene 5054)
The test can be described thus: BSK_BF4T_PAI1: BioMAP Diversity Plus: BF4T Assay for Plasminogen Activator Inhibitor-1 (PAI1) Biomarker Activity (AID 2284273). Particulars: primary human bronchial epithelial cells with fibroblasts. Summed up: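 PAI-1 levels quantified by ELISA 24 h post-dosing in bronchial epithelial cell plus dermal fibroblast cultures. Signal gain referenced to DMSO baseline. Sulforhodamine B total-protein staining of parallel wells checked cytotoxicity.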

Test [17] can be described thus: BSK_BF4T_SRB: Viability Assessment in the BioMAP Diversity Plus: BF4T Assay (AID 2284274). Particulars: primary human bronchial epithelial cells with fibroblasts. The method in brief:
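Cytotoxicity measured as total protein: cells fixed with 10% TCA, stained with 0.1% SRB, read at 560 nm. Bronchial epithelial/dermal fibroblast co-culture, 24 h after dosing, with positive-direction fitting relative to DMSO.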

Consider `OCC(F)(OC(F)(F)C(F)(OC(F)(F)C(F)(F)C(F)(F)F)C(F)(F)F)C(F)(F)F` (stereo not drawn), for which the AC50 in test [1] is 4.65 µM (active); in test [2], 4.96 µM (active); in [5] it was 4.19 µM (active); in test [10] it was 2.54 µM (active) and 3.33 µM (active); in test [15] it was 4.28 µM (active). Moreover, the outcome in [1] is “inactive”; in test [2], “inactive”; in [3], “inactive”; in the test with CD69, CD69 (gene 969), “inactive”; in test [4], “inactive”; in test [5] it was “inactive”. The outcome was “inactive” in test [6]; “inactive” in test [7]; “inactive” with CD90, THY1 (gene 7070); “inactive” in [8]; “inactive” in [9]; “inactive” with KRT18 (gene 3875). In addition, the result in [11], in [12], in test [13], in [14], in test [15] and in test [16] was inactive. Besides, in [17], the result was inactive.
As to `C=C1CC/C=C(\C)CC[C@@H]2[C@@H]1CC2(C)C`, in [7], the outcome was inactive. In addition, the AC50 in test [10] was 28.8 µM (active); in test [11], 9.66 µM (active); in [12], 34.6 µM (active).
As for `CCn1cc(C(=O)O)c(=O)c2ccc(C)nc21`, the result in test [2] was inactive.
Still for that read-out and setting: the entry for `c1ccc(OCCOc2ccccc2)cc1` is “inactive”.
As to `CCOC(=O)CCCCCCCCC(=O)OCC`, the result in [7], in test [10], in test [11] and in test [12] was inactive.
Regarding `CCCCCCCCCCCCS`, the outcome in test [7] and in [12] was inactive. Further, the AC50 in test [10] is 20 µM (active); in test [11] it was 5.81 µM (active).
Consider `C=CC(=O)OCC(CO)(COC(=O)C=C)COC(=O)C=C`, for which the AC50 in [7] is 4.24 µM (active); in [10], 0.642 µM (active); in [12] it was 2.05 µM (active). Moreover, the result in [11] was inactive.
Regarding `CCCCCCCCCC(=O)OCC`, the outcome in test [7], in [10], in test [11] and in [12] was inactive.
For `CCOC(=O)C=Cc1ccccc1`, the outcome in [7], in test [10], in test [11] and in test [12] was inactive.
As for `O=S1(=O)CC(Cl)(Cl)C(Cl)(Cl)C1`, in test [7], the result was inactive. Further, the AC50 in test [10] is 2.14 µM (active); in test [11], 3.45 µM (active); in [12], 3.94 µM (active).
Consider `CC(=O)OCC=C(C)CCC=C(C)CCC=C(C)C`, for which the result in test [7], in test [10], in [11] and in test [12] was inactive.
